Test results as given in PubChem BioAssay AID1159580 (chemical genetic matrix, 2015).
In all, about 5,500 compounds went through this assay and about 2,000 (36%) were called active. Not shown: some 18% with an inconclusive outcome. No stated cut-off is given here; in the data, active means normalized growth mostly below about 0.91 (no sharp cut-off); inconclusive means no clear call, values can overlap the other calls; inactive means mostly above about 0.92. The list shows a part of the results. Where a SMILES comes first, the peptide text is derived from it.

Experiment: chemical genetic growth profiling, strain panel (AID 1159580);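 further: tested at 20 µM; growth read once vehicle control cultures reached saturation at 30 °C; 1 = growth at the plate median or of vehicle wells; lower values mean less growth of the strain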
Settings: S. cerevisiae deletion strains, growth OD
[1] = locus YAL013W, strain DEP1, active compounds read low
[2] = locus YBR229C, strain ROT2, active compounds read low
[3] = locus YDL101C, strain DUN1, active compounds read low
[4] = locus YDL134C, strain PPH21, active compounds read low
[5] = locus YEL061C, strain CIN8, active compounds read low
[6] = locus YGR078C, strain PAC10, active compounds read low
[7] = locus YHR030C, strain SLT2, active compounds read low
[8] = locus YJL095W, strain BCK1, active compounds read low
[9] = locus YJR043C, strain POL32, active compounds read low
[10] = locus YLR039C, strain RIC1, active compounds read low
[11] = locus YLR262C, strain YPT6, active compounds read low
[12] = locus YMR263W, strain SAP30, active compounds read low
[13] = locus YNL128W, strain TEP1, active compounds read low
[14] = locus YNL153C, strain GIM3, active compounds read low
[15] = locus YOL006C, strain TOP1, active compounds read low
[16] = locus YHR079C, strain IRE1, active compounds read low
[17] = locus YJR066W, strain TOR1, active compounds read low
[18] = locus YLR113W, strain HOG1, active compounds read low
[19] = locus YNL183C, strain NPR1, active compounds read low
[20] = locus YOR231W, strain MKK1, active compounds read low
[21] = locus YPL256C, strain CLN2, active compounds read low

Measured: normalized growth

Nc1nc2[nH]c(=O)c(=O)[nH]c2c(=O)[nH]1
inactive: [1] 1.01 | locus YBR021W, strain FUR4, active compounds read low 0.971 | [2] 0.998 | locus YCL029C, strain bik1, active compounds read low 1.03 | locus YDL035C, strain GPR1, active compounds read low 1.01 | locus YDL074C, strain BRE1, active compounds read low 1.01 | [3] 1 | [4] 1.02 | locus YDL185W, strain tfp1, active compounds read low 1.01 | locus YDL192W, strain arf1, active compounds read low 0.995 | locus YDR101C, strain arx1, active compounds read low 0.987 | locus YDR162C, strain NBP2, active compounds read low 1.05 | locus YDR318W, strain mcm21, active compounds read low 1.01 | locus YDR388W, active compounds read low 1.01 | locus YDR502C, strain sam2, active compounds read low 1.01 | [5] 1.01 | locus YER110C, active compounds read low 1.01 | locus YER155C, strain BEM2, active compounds read low 1.01 | locus YER167W, strain BCK2, active compounds read low 1.01 | locus YGL078C, strain dbp3, active compounds read low 1.01 | locus YGL086W, strain mad1, active compounds read low 0.978 | locus YGL248W, strain PDE1, active compounds read low 1.01 | [6] 1.01 | locus YGR135W, strain pre9, active compounds read low 1.03 | locus YGR252W, strain gcn5, active compounds read low 1.01 | [7] 1.01 | locus YHR079C, strain IRE1 (second series), active compounds read low 1 | locus YHR094C, strain hxt1, active compounds read low 1.01 | locus YHR129C, strain ARP1, active compounds read low 1.01 | locus YHR200W, strain rpn10, active compounds read low 0.992 | locus YIL066C, strain RNR3, active compounds read low 1.02 | locus YIL073C, strain SPO22, active compounds read low 1.04 | locus YIL125W, strain kgd1, active compounds read low 1.01 | locus YIR030C, strain dcg1, active compounds read low 1.01 | [8] 1.02 | locus YJL134W, strain LCB3, active compounds read low 1.02 | locus YJL168C, strain set2, active compounds read low 1 | locus YJL187C, strain SWE1 (second series), active compounds read low 1.01 | [9] 0.996 | locus YKL009W, strain mrt4, active compounds read low 0.998 | locus YKL068W, active compounds read low 1.01 | locus YKL085W, strain MDH1 (second series), active compounds read low 1.02 | locus YKL085W, strain MDH1, active compounds read low 1.02 | locus YKL190W, strain CNB1, active compounds read low 1.01 | locus YKR001C, strain vps1, active compounds read low 1 | [10] 1.03 | locus YLR058C, strain SHM2, active compounds read low 1.01 | locus YLR102C, strain apc9, active compounds read low 1.01 | [11] 1.08 | locus YLR268W, strain sec22, active compounds read low 1.02 | locus YLR330W, strain CHS5, active compounds read low 1.01 | locus YLR342W, strain FKS1 (second series), active compounds read low 0.973 | locus YLR371W, strain rom2, active compounds read low 1.02 | locus YLR418C, strain cdc73, active compounds read low 0.971 | locus YML016C, strain PPZ1, active compounds read low 0.996 | locus YML032C, strain rad52, active compounds read low 1.02 | locus YML124C, strain tub3, active compounds read low 1.01 | locus YMR078C, strain ctf18, active compounds read low 1 | locus YMR223W, strain ubp8, active compounds read low 1.01 | [12] 1.01 | locus YMR307W, strain GAS1, active compounds read low 1.02 | locus YNL067W, strain RPL9B, active compounds read low 1.02 | [13] 1.05 | [14] 1.01 | locus YNL233W, strain BNI4, active compounds read low 1.03 | locus YNL250W, strain rad50, active compounds read low 1.02 | locus YNL271C, strain bni1, active compounds read low 1.01 | locus YNL298W, strain CLA4, active compounds read low 1 | locus YNL307C, strain MCK1, active compounds read low 1 | locus YNR052C, strain pop2, active compounds read low 1.02 | [15] 1.01 | locus YOL012C, strain htz1 1.04 | locus YOL147C, strain pex11, active compounds read low 1 | locus YOR061W, strain CKA2, active compounds read low 1 | locus YOR069W, strain VPS5, active compounds read low 1.01 | locus YOR136W, strain idh2, active compounds read low 1.01 | locus YOR144C, strain elg1, active compounds read low 1 | locus YOR184W, strain ser1, active compounds read low 0.996 | locus YOR316C, strain cot1, active compounds read low 1.01 | locus YPR119W, strain clb2, active compounds read low 1.02 | locus YPR141C, strain kar3, active compounds read low 1.01 | locus YPR163C, strain tif3, active compounds read low 1.02 | locus YPR167C, strain met16, active compounds read low 1.04 | strain wtn01, active compounds read low 1

CC(C)C[C@H](N)C(=O)N[C@@H](C)C(=O)O (H-Leu-Ala-OH)
inactive: [7] 1.01 | [16] 1.01 | [8] 1.02 | [17] 0.975 | [18] 1.02 | [19] 0.954 | [20] 1.03 | [21] 1.02

COc1ccc(C(C)=O)c(OC)c1
inactive: [7] 0.954 | [16] 0.952 | [8] 0.965 | [17] 0.953 | [18] 0.948 | [19] 0.895 | [20] 0.934 | [21] 0.909

COC(=O)c1cc(OC)c(OC)c(OC)c1NS(=O)(=O)c1cc(OC)ccc1OC
inactive: [1] 0.999 | [2] 0.999 | locus YCL061C, strain MRC1, active compounds read low 0.974 | [3] 0.968 | [4] 1.02 | locus YDR150W, strain NUM1, active compounds read low 0.984 | [5] 1.03 | [6] 0.983 | locus YGR229C, strain SMI1, active compounds read low 1.01 | [7] 0.965 | locus YHR087W, strain rtc3, active compounds read low 1.03 | [9] 0.987 | locus YJR075W, strain HOC1, active compounds read low 0.992 | [10] 0.984 | locus YLR058C, strain SHM2 (second series), active compounds read low 1.02 | locus YLR085C, strain ARP6, active compounds read low 1.02 | [11] 1.02 | locus YML094W, strain GIM5, active compounds read low 1.04 | locus YMR219W, strain ESC1, active compounds read low 1 | [12] 1 | [13] 1 | [14] 0.992 | locus YNL298W, strain CLA4 (second series), active compounds read low 0.987 | locus YNL322C, strain KRE1, active compounds read low 0.996 | locus YNR030W, strain Alg12, active compounds read low 1.01 | [15] 0.981 | locus YPL055C, strain LGE1, active compounds read low 1.03 | locus YPL241C, strain CIN2, active compounds read low 0.983 | locus YPR135W, strain CTF4, active compounds read low 0.969
